Reference: the supplement of paper PMC6555819

Legend:
Assay in all cases: PBM binding z-score (relative to random genomic background probes); higher = stronger binding; sequences stand for … in GC…GCGATTGACAGCGTAGAATGAAGG
[1] = tested on: FXR:RXRa (NR concentration 270 nM, RXRa partner concentration 90 nM)
In short: (§1)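 Regression normalization was applied to scanned fluorescence from custom Agilent 4×180K protein-binding microarrays. Before scanning, arrays were incubated 1 h with ligand-free nuclear receptor dimers, and binding was detected with antibodies against each partner (one per run). Binding z-scores use the random background probes as reference.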

[2] = tested on: LXRa:RXRa (NR concentration 270 nM, RXRa partner concentration 90 nM)
In short: as §1

[3] = tested on: LXRa homodimer (NR concentration 270 nM)
In short: as §1

[4] = tested on: LXRb:RXRa (NR concentration 270 nM, RXRa partner concentration 90 nM)
In short: as §1

[5] = tested on: LXRb homodimer (NR concentration 270 nM)
In short: as §1

[6] = tested on: PPARa:RXRa (NR concentration 270 nM, RXRa partner concentration 90 nM)
In short: as §1

[7] = tested on: PPARg:RXRa (NR concentration 180 nM, RXRa partner concentration 90 nM)
In short: as §1

[8] = tested on: PPARg:RXRa 270nM:90nM, anti-RXR (NR concentration 270 nM, RXRa partner concentration 90 nM)
In short: as §1

[9] = tested on: PPARg:RXRa 30nM:10nM, anti-RXR (NR concentration 30 nM, RXRa partner concentration 10 nM)
In short: as §1

[10] = tested on: PPARg:RXRa 90nM:30nM, anti-RXR (NR concentration 90 nM, RXRa partner concentration 30 nM)
In short: as §1

[11] = tested on: PPARg:RXRa DBDmut IVT, anti-RXR (DBD mutation: RXRa K156A/R161A, NR concentration 270 nM, RXRa partner concentration 90 nM)
In short: as §1

[12] = tested on: PPARg:RXRa IVT, anti-PPARg (NR concentration 270 nM, RXRa partner concentration 90 nM)
In short: as §1

[13] = tested on: PPARg DBDmut:RXRa IVT, anti-PPARg (DBD mutation: PPARg1 K132A/R137A, NR concentration 270 nM, RXRa partner concentration 90 nM)
In short: as §1

[14] = tested on: PPARg DBDmut IVT, anti-PPARg (DBD mutation: PPARg1 K132A/R137A, NR concentration 270 nM)
In short: as §1

[15] = tested on: PPARg homodimer (NR concentration 180 nM)
In short: as §1

[16] = tested on: PXR:RXRa (NR concentration 270 nM, RXRa partner concentration 90 nM)
In short: as §1

[17] = tested on: PXR homodimer (NR concentration 270 nM)
In short: as §1

[18] = tested on: RARa:RXR (NR concentration 270 nM, RXRa partner concentration 90 nM)
In short: as §1

[19] = tested on: RARa homodimer (NR concentration 270 nM)
In short: as §1

[20] = tested on: RARb:RXRa (NR concentration 270 nM, RXRa partner concentration 90 nM)
In short: as §1

| Sequence | PBM binding z-score [1] | PBM binding z-score [2] | PBM binding z-score [3] | PBM binding z-score [4] | PBM binding z-score [5] | PBM binding z-score [6] | PBM binding z-score [7] | PBM binding z-score [8] | PBM binding z-score [9] | PBM binding z-score [10] | PBM binding z-score [11] | PBM binding z-score [12] | PBM binding z-score [13] | PBM binding z-score [14] | PBM binding z-score [15] | PBM binding z-score [16] | PBM binding z-score [17] | PBM binding z-score [18] | PBM binding z-score [19] | PBM binding z-score [20] |
| --- | --- | --- | --- | --- | --- | --- | --- | --- | --- | --- | --- | --- | --- | --- | --- | --- | --- | --- | --- | --- |
| ATCTCTAGGAAAAGTTCAGTGAAAGATCGATAGA | 0.71 | 1.22 | 0.761 | 0.737 | 0.622 | 0.611 | 0.521 | 1.56 | 0.619 | 1.36 | -0.273 | 0.00412 | 1.12 | 0.44 | 0.701 | 1.43 | 1.46 | 0.476 | 1.52 | 2.17 |
| AGTCAAAGTTCACTAGGTAACGTTAGATTCAGCT | 5.17 | 5.24 | 3.17 | 2.95 | 1.04 | 4.7 | 7.15 | 6.57 | 3.45 | 6.1 | 2.64 | 4.82 | 1.46 | 1.15 | 2.91 | 3.95 | 2.61 | 3.1 | 0.915 | 4.65 |
| AGAGCGAGGGCAATGAGTTGATAGCACGGGTGGC | -0.116 | -0.109 | -0.331 | -0.283 | -0.845 | 0.406 | 0.562 | -0.152 | -0.57 | -0.736 | 0.771 | 0.253 | 0.00949 | -1.18 | -0.656 | 1.38 | 4.01 | 0.0108 | -1 | 2.13 |
| CGCCAAAGTTCAACTAAGGTAACGTAAAGCACGC | 5.71 | 6.43 | 4.61 | 4.35 | 2.19 | 5.16 | 4.03 | 5.02 | 1.67 | 3.91 | 0.771 | 1.55 | 0.546 | 0.253 | 3.81 | 5.66 | 5.04 | 4.28 | 2.96 | 5.16 |
| CCTATTAGTTGACCATATGGGCAACCGAAGCTCG | 0.27 | 0.454 | 0.368 | 0.353 | 0.853 | -0.034 | 0.453 | 0.317 | -0.521 | -0.00655 | 0.421 | 1.14 | 0.935 | 0.461 | 0.842 | 0.0373 | 0.489 | 0.314 | 1.68 | 0.652 |
| CAAACTAGATCAAAGGTCAAAGTCGAGCCAACCA | 5.73 | 5.82 | 5.07 | 5.77 | 3.09 | 6.79 | 11.4 | 10.2 | 11.1 | 11.9 | 4.3 | 6.8 | 1.17 | 1.55 | 4.96 | 5.7 | 1.84 | 6.94 | 2.11 | 4.83 |
| GCTTACGGGTCAAAGGTTCTAGCATGAATAGAAT | 6.11 | 4.09 | -0.0816 | 4.09 | -0.186 | 5.91 | 8.84 | 7.78 | 7.78 | 8.24 | 5.13 | 5.05 | 0.842 | 0.712 | 1.45 | 4 | 0.0267 | 5.93 | 0.382 | 3.82 |
| ATCTCTAGGTAACCAAGTTTAGTGAATGCCGAAC | 0.39 | 0.24 | 0.318 | 0.275 | 0.481 | 0.803 | 0.412 | 0.529 | 0.254 | 0.616 | 3.62 | 2.79 | 0.887 | 1.75 | 0.787 | 0.564 | 0.333 | 0.55 | 1.08 | 0.627 |
| TCTTGTAGATCAACGGGAGGTTAAGAAAGATCGA | 0.553 | 1.31 | 0.00977 | 1.17 | 0.12 | 1.49 | -0.121 | 1.58 | 2.52 | 2.01 | 2.28 | 0.974 | 0.226 | -0.0514 | 0.14 | 0.94 | 0.02 | 1.14 | 0.281 | 0.648 |
| GTACCAAGGTGAATAGGTCGTTGGTGAGTAGGCG | 0.874 | 0.844 | -0.171 | 0.388 | -0.834 | 2.25 | 1.17 | 1.93 | 0.116 | 1.13 | 1.63 | 2.76 | -0.162 | -0.965 | 0.877 | 0.626 | -0.0296 | 1.9 | -0.0597 | 2.1 |
| TCGAGTAGGGTAGTCGGGGCATTCAGCCAACATA | -0.261 | -0.324 | -0.232 | 0.0407 | -0.844 | 0.109 | -0.307 | 0.468 | 0.525 | 0.442 | 1.33 | 0.997 | -1.17 | -0.743 | 0.299 | -0.12 | -0.394 | -0.233 | -0.527 | 0.0213 |
| GATACTGGGTCAAGGCCAGAGTACGCGTATTGAT | 2.37 | 1.21 | -0.0541 | 1.22 | -0.791 | 4.05 | 5.9 | 5.27 | 2.7 | 4.74 | 6.7 | 7.44 | 0.217 | 1.07 | 1.49 | 1.23 | -0.00412 | 1.72 | 0.506 | 3.48 |
| TGTCAAAGTTCAAAGGTAACGCAAGTATCCACAC | 7.39 | 6.39 | 4.52 | 4.83 | 1.75 | 6.18 | 9.31 | 8.11 | 5.51 | 7.89 | 0.302 | 4.95 | 0.987 | 0.888 | 3.82 | 6.07 | 4.47 | 7.09 | 1.84 | 5.19 |
| CGTCCAAGGCCAATGCTAGGTCAGTGAAAGCATT | 0.0419 | -0.0335 | 0.187 | -0.036 | -0.831 | 0.242 | -0.45 | -0.432 | -1.33 | -0.866 | -0.0283 | 0.421 | -0.963 | -1.46 | 0.131 | 0.224 | -0.267 | 0.552 | -1.03 | 2.19 |
